Test [1] can be described thus: compound effects on differentiated 3T3-L1 adipocyte viability – cell-based, 3T3-L1 adipocytes, calcein-AM fluorescence, 48 h, basal, profiling panel (AID 1163). The following applies: 3T3-L1 adipocytes viability, higher = more signal.
Test [2] is described as follows: compound effects on hepatocellular carcinoma cell viability – HepG2, calcein-AM fluorescence, 48 h, basal, profiling panel (AID 1164). The conditions noted are these: higher = more signal.
A short description of test [3]: compound effects on multiple myeloma cell viability – MM1S, calcein-AM fluorescence, 48 h, basal, profiling panel (AID 1165). The conditions noted are these: higher = more signal.
Test [4] is described as follows: calcein-AM signal in unstimulated myeloma cells – cell-based, calcein-AM fluorescence, 48 h, PK04 Diversity Set, profiling panel (AID 1166).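 Note: cells grown under basal conditions without added stimulus.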 The following applies: RPMI8226 myeloma viability, higher = more signal.
Test [5] in a line: JC-1 mitochondrial signal, unstimulated HepG2 cells – cell-based, JC-1 fluorescence, 24 h, 100 nL compound, profiling panel (AID 1167). The conditions noted are these: HepG2 mitochondrial potential, higher = more signal.
A short description of test [6]: JC-1 mitochondrial signal, unstimulated adipocytes – cell-based, JC-1 fluorescence, 3T3-L1 adipocytes, 24 h, 100 nL compound, profiling panel (AID 1168). The conditions noted are these: JC-1 mitochondrial fluorescence, higher = more signal, called active from +8 up or from −8 down.
A short description of test [7]: JC-1 mitochondrial signal, unstimulated myeloma cells – cell-based, JC-1 fluorescence, RPMI8226, 24 h, 100 nL compound, profiling panel (AID 1169). The following applies: JC-1 mitochondrial potential fluorescence, higher = more signal.
A short description of test [8]: JC-1 mitochondrial signal, unstimulated MM1S myeloma – cell-based, JC-1 fluorescence, 24 h, 100 nL compound, profiling panel (AID 1170). The following applies: MM1S mitochondrial potential, higher = more signal.
Test [9] in a line: resazurin metabolic signal in A549 cells – cell-based, resazurin fluorescence, 24 h, PK04 Diversity Set, profiling panel (AID 1171). The conditions noted are these: A549 viability, higher = more signal, called active from +8 up or from −8 down. Background: The colour change of resazurin is a common sign of viable cells or microbes.
The nature of test [10]: resazurin metabolic signal in HepG2 cells – cell-based, resazurin fluorescence, 24 h, PK04 Diversity Set, profiling panel (AID 1172). The conditions noted are these: HepG2 viability, higher = more signal.
Test [11] can be described thus: budding yeast growth changes without added modifier – OD600, strain BY4716, 24 h, basal condition, primary screen (AID 1173). The conditions noted are these: S. cerevisiae BY4716 growth, OD600, 24 h; higher = more signal, called active from +8 up or from −8 down.
Test [12] in a line: viability profiling in MM1S myeloma cells – cell-based, resazurin fluorescence, basal, 24 h, PK04 Diversity Set, profiling panel (AID 1174). The following applies: higher = more signal, called active from +8 up or from −8 down.
Test [13] concerns the target Dihydroorotate dehydrogenase (quinone), mitochondrial (Plasmodium falciparum (isolate 3D7)) (UniProt Q08210). Nature of the test: inhibition of P. falciparum DHODH – biochemical, C-terminal His tag, absorbance 600 nm, primary screen (AID 1175).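 Note: recombinant parasite enzyme with a five histidine tag at its C terminus.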 The following applies: PfDHODH enzyme, DCIP absorbance 600 nm; higher = more signal, called active from +8 up or from −8 down.

Test [14] can be described thus: growth modulation of vineyard yeast isolate – strain RM11-1a, OD600, basal, 24 h, primary screen (AID 1177).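 Note: cultures grown under basal conditions with no added stressor.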 The conditions noted are these: S. cerevisiae RM11-1a growth, OD600, 24 h; higher = more signal, called active from +8 up or from −8 down.
Test [15] can be described thus: growth of efflux-deficient E. coli DRC39 – strain DRC39, OD650, 24 h, E. coli filamentation inducers, primary screen (AID 1178).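 Note: growth measured as culture turbidity by optical density at 650 nm.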 The conditions noted are these: E. coli DRC39 acrAB, higher = more signal, called active from +8 up or from −8 down.
Test [16] in a line: growth of efflux-deficient E. coli DRC39 – strain DRC39, OD650, 48 h, E. coli filamentation inducers, primary screen (AID 1179).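 Note: screen aims at cell division blockers that make cells filament.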 The conditions noted are these: E. coli DRC39 delta-acrAB growth, higher = more signal, called active from +8 up or from −8 down.
A short description of test [17]: viability profiling in RPMI8226 myeloma cells – cell-based, resazurin fluorescence, basal, 24 h, PK04 Diversity Set, profiling panel (AID 1180).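 Note: RPMI8826 multiple myeloma cell line at 5000 cells per well.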 The following applies: higher = more signal.
The target in test [18] is E3 ubiquitin-protein ligase XIAP (Homo sapiens) (UniProt P98170). Kind of test: small molecules binding XIAP protein – biophysical, small-molecule microarray, fluorescence 635 nm, primary screen (AID 1181).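 Note: score merges 667 nm emission and signal to noise over triplicate slides.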 The following applies: higher = more signal.
Sequence of E3 ubiquitin-protein ligase XIAP (Homo sapiens) (P98170 whole entry, looked up, the tested form may be a part): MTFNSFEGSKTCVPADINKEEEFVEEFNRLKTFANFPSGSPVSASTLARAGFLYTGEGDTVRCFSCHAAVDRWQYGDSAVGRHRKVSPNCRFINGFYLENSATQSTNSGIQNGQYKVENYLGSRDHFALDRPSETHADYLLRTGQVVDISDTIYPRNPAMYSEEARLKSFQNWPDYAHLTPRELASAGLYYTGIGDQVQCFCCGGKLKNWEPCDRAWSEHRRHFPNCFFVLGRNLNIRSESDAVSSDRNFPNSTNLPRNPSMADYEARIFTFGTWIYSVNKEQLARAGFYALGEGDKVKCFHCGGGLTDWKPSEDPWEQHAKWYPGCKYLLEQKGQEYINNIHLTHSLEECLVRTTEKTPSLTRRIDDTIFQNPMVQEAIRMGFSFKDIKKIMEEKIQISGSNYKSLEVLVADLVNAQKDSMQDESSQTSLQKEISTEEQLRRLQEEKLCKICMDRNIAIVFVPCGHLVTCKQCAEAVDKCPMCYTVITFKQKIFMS
In test [19] the test system is XIP peptide (Xip251-270) binding. Kind of test: XIP fragment 251-270 binding compounds – biochemical, small-molecule microarray, fluorescence 635/667 nm, 0.1 µg/mL protein, primary screen (AID 1182). The conditions noted are these: fluorescent protein binding, 635 nm, higher = more signal, called active from +8 up or from −8 down.
The next test relates to XIP peptide (Xip251-270). Kind of test: compounds binding XIP fragment 251-270 – biochemical, small-molecule microarray, fluorescence 635/667 nm, 0.5 µg/mL protein, primary screen (AID 1183). The following applies: fluorescence 635 nm, higher = more signal.

Activity calls are given as the source filed them.

Sequence of Dihydroorotate dehydrogenase (quinone), mitochondrial (Plasmodium falciparum (isolate 3D7)) (Q08210 whole entry, looked up): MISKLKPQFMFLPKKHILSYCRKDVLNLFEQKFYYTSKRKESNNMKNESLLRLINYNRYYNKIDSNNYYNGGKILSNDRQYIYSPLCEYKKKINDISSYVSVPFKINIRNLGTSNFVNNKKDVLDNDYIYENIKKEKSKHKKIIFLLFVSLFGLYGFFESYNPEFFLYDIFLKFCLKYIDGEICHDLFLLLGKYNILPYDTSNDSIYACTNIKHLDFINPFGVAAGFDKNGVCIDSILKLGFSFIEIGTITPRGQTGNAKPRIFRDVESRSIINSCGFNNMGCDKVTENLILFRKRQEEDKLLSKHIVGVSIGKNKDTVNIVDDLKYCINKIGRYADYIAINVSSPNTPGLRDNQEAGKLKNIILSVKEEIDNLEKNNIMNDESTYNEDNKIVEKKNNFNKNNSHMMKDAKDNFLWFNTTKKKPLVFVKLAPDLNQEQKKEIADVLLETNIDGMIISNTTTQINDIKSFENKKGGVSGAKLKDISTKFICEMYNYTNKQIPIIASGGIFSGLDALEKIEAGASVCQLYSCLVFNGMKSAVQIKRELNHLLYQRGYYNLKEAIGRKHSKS

Turning to `COCCCNC(=O)[C@@]1(Cc2ccccc2)N=C(c2ccc(OCCCO)cc2)O[C@H]1c1ccccc1N=[N+]=[N-]`, the z-score in test [1] was 1.95; in [2] it was -0.121; in test [3], -1.67; in test [4], -4.02; in [5], 1.12; in test [6], 2.93 (inactive). Besides, the z-score in [7] is -1.1; in test [8] it was -0.433; in [9] it was -1.83 (inactive); in [10], 0.357; in test [11], 0.346 (inactive); in test [12], -1.13 (inactive). Moreover, the z-score is 2.42 (inactive) in [14], 1.22 (inactive) in test [15], 0.18 (inactive) in test [16] and -2.12 in [17]. Moreover, the composite z-score in test [13] is 1.37 (inactive); in [18] it was 0.085; in test [19], 0.619 (inactive); with XIP peptide (Xip251-270), -0.473.
Take `C=CC[C@]1(C(=O)N2CCCCC2)COC(c2ccc(OCCCO)cc2)=N1`: the z-score in [1] is 1.98; in [2] it was -2.29; in test [3] it was -3.6; in test [4], -2.3; in test [5], -0.223; in test [6], 0.322 (inactive). For the same compound, the z-score in test [7] was -0.749; in test [8], -0.435; in test [9] it was -0.585 (inactive); in test [10], 1.55; in test [11], -6.59 (inactive); in test [12] it was -0.863 (inactive). Moreover, the z-score in test [14] was 0.474 (inactive); in [15], 2.98 (inactive); in test [16] it was 0.693 (inactive); in [17] it was 0.909. The composite z-score in test [13] is -0.0606 (inactive); in [18], -0.17; in test [19] it was 0.502 (inactive); in the test on XIP peptide (Xip251-270), 0.54.
Consider `COc1ccc([Si](C)(C)[C@H]2[C@H](CC(=O)N3Cc4ccccc4C[C@H]3CO)O[C@@]3(C(=O)N(Cc4cccc(N5C(=O)COc6ccccc65)c4)c4ccccc43)[C@@H]2C)cc1`, for which the z-score was 1.8 in test [1]; -0.0432 in test [2]; -0.227 in test [3]; -1.19 in test [4]; 2.09 in test [5]; 0.335 (inactive) in test [6]. Besides, the z-score in test [7] was -1.15; in test [8], 0.424; in test [9] it was -0.987 (inactive); in test [10] it was -0.593; in test [11] it was -0.855 (inactive); in test [12], -1.11 (inactive). Further, the z-score was 2.03 (inactive) in test [14], 1.48 (inactive) in [15], -0.185 (inactive) in test [16] and -0.668 in [17]. For the same compound, the composite z-score is -0.0999 (inactive) in test [13], -0.163 in [18], 1.83 (inactive) in [19] and 0.618 with XIP peptide (Xip251-270).
For the compound `COc1ccc(C#Cc2ccc3c(c2)[C@]2(C(=O)N3)[C@H](c3ccc(O)cc3)N3[C@H](c4ccccc4)[C@H](c4ccccc4)OC(=O)[C@H]3[C@@H]2C(=O)N2CCN(c3ncccn3)CC2)cc1`, the z-score in test [1] is 1.37; in [2], 0.385; in test [3], -0.233; in test [4], -0.474; in [5], -0.16; in test [6], 1.57 (inactive). Moreover, the z-score in test [7] was -0.719; in test [8] it was 0.463; in [9], 0.682 (inactive); in test [10] it was -0.169; in test [11] it was 0.0719 (inactive); in test [12] it was 0.95 (inactive). For the same compound, the z-score in test [14] was 0.537 (inactive); in test [15], 0.0488 (inactive); in test [16], 0.255 (inactive); in [17], 1.19. Moreover, the composite z-score in [13] is 0.848 (inactive); in test [18], -0.0062; in test [19] it was 1.62 (inactive); in the test with XIP peptide (Xip251-270) it was 0.388.
`C=CCC1(CC=C)C[C@H]2CO[C@H](c3ccc(OC)cc3)N2C1=O`: the z-score in [1] was 0.683; in [2] it was -0.88; in test [3], 0.347; in test [4] it was 0.0778; in test [5], 0.872; in test [6], 0.773 (inactive). The z-score in test [7] is -0.245; in test [8] it was 0.278; in [9], 0.771 (inactive); in test [10], 1.01; in test [11], -4.05 (inactive); in [12], -1.19 (inactive). Besides, the z-score in test [14] is -0.169 (inactive); in test [15], 1.51 (inactive); in [16], 1.03 (inactive); in test [17], 0.765. In addition, the composite z-score was 0.621 (inactive) in [13], -0.323 in test [18], 0.842 (inactive) in test [19] and 0.739 with XIP peptide (Xip251-270).

The record behind these values is PubChem BioAssay.
